Experimental data reported in the supplement of paper PMC7184167.
Counter-ions that a name gives are not always drawn.

Tested on: replication-induced senescent mouse newborn dermal fibroblasts (NBF)
Assay: relative cell viability of senescent cells (fraction); higher = less killing of senescent cells
Conditions: 1 µM; 3 days
Description: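 Replication-induced senescent newborn mouse skin fibroblasts (NBFs) in 24-well plates were treated with a Selleck FDA-approved drug library at 1 µM for 3 days.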

SMILES | relative cell viability
Clc1ccc(CCC(Cn2ccnc2)Sc2c(Cl)cccc2Cl)cc1 (centres undefined) [Butoconazole nitrate] | 1.14
COc1ccccc1OCC(O)CN1CCN(CC(=O)Nc2c(C)cccc2C)CC1 (centres undefined) [Ranolazine] | 0.994
CNS(=O)(=O)CCc1ccc2[nH]cc(C3CCN(C)CC3)c2c1 [Naratriptan HCl] | 1.14
CCCc1cc(C(N)=S)ccn1 [Protionamide] | 1.02
Cc1ccccc1N1C(=O)c2cc(S(N)(=O)=O)c(Cl)cc2NC1C (centres undefined) [Metolazone] | 0.962
CCCCC1=NC2(CCCC2)C(=O)N1Cc1ccc(-c2ccccc2-c2nnn[nH]2)cc1 [Irbesartan] | 0.868
CN1CCN(c2ccc3nc(-c4c(N)c5c(F)cccc5[nH]c4=O)[nH]c3c2)CC1 [Dovitinib (TKI-258, CHIR-258)] | 0.589
O=S(=O)(c1cccc2cnccc12)N1CCCNCC1 [Fasudil (HA-1077) HCl] | 1.14
COc1ccc(/C=C/C(=O)Nc2ccccc2C(=O)O)cc1OC [Tranilast] | 1
